Compound activity: PubChem BioAssay, several laboratories
RAM inhibit: blocks the yeast RAM network; S. cerevisiae dse1pr::URA3 reporter, 5-FOA growth OD615, 2 d; analog-sensitive cbk1-as2 kinase mutant strain; inhibition, % at 50 µM; hit rate 1.8% among 190,000; AID 868;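 active = inhibition above a set limit, 3 SD over mean compound inhibition, cut at about 8.4% in these data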;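 note: 0% = DMSO-only wells with no growth and 100% = 10 µM 1-NA-PP1 full growth; inhibition rescues growth on 5-FOA so higher OD means more RAM inhibition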
CHOP inhibitor: inhibitors of CHOP induction in ER stress response; hit rate 3.8% among 220,000; inhibition, % at 10 µM; CHO-K1 CHOP-promoter luciferase, tunicamycin-induced, 15-18 h;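 active = compounds that reduced the stress-induced luciferase reporter signal by more than about 70% of percent inhibition, limit read from the data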;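 note: 0% = tunicamycin plus vehicle and 100% = wells without tunicamycin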
L major viab: reduces viability of Leishmania major promastigotes; resazurin fluorescence viability; inhibition, % at 10 µM; hit rate 9% among 200,000; in the data active = inhibition above about 50%;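 note: promastigotes grown with compound for 44 hours at 28 °C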
WT yeast gro inh: growth inhibition of WT yeast, mitochondrial fusion screen; hit rate 2.1% among 190,000; inhibition, % at 10 µM; mitochondrial fusion phenotypic screen, WT strain; in the data active = inhibition above about 58%; tested in S. cerevisiae
Lmaj promast 1uM: inhibitors of Leishmania major promastigote growth, repeat at 1 uM; shares compounds with L major viab; AID 1258; L. major promastigote growth, resazurin fluorescence, 48 h; hit rate 13% among 1,100; inhibition, % at 1 µM;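 active = inhibition above about 50% in both repeat tests, limit read from the data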
* = called active by the depositor. Rows were chosen to be rich in hits. Some 13% of all compounds tested hit in one or more screens of this group.

How did Brc1cccc(-c2n[nH]c(-c3ccccc3)n2)c1 do in these assays?
RAM inhibit: 1; CHOP inhibitor: 54; L major viab: 57*; WT yeast gro inh: 47; Lmaj promast 1uM: 0

Results for Cc1c([N+](=O)[O-])ccc(S(=O)(=O)N2CCC(C(N)=O)CC2)c1C ?
RAM inhibit: 0; CHOP inhibitor: 33; L major viab: 84*; WT yeast gro inh: 2; Lmaj promast 1uM: -9

What do the screens show for `Cn1cc(CN2CCC(CO)CC2)c(-c2ccc(Oc3ccccc3)cc2)n1`?
RAM inhibit: 3; CHOP inhibitor: -8; L major viab: 97*; WT yeast gro inh: -3; Lmaj promast 1uM: 75*

Results for CN(C)CCC(=O)N1c2ccccc2Sc2ccc(Cl)cc21 ?
RAM inhibit: 0; CHOP inhibitor: 27; L major viab: 5; WT yeast gro inh: -11

What do the screens show for `COc1cc(C(=O)NNC2=CC(=O)CC(C)(C)C2)cc(OC)c1OC`?
RAM inhibit: 4; CHOP inhibitor: 5; L major viab: -4; WT yeast gro inh: 0

What do the screens show for `COc1ccc(/C(C)=N/NC(=O)c2ccccc2N)cc1`?
RAM inhibit: 0; CHOP inhibitor: -17; L major viab: -6; WT yeast gro inh: -15

What do the screens show for `CC1=CC(C)(C)[N+](C)=CN1c1ccccc1`?
RAM inhibit: 2; CHOP inhibitor: 8; L major viab: -6; WT yeast gro inh: 4

What do the screens show for `O=C(NCCCn1ccnc1)c1cc2c(ccc3ccccc32)o1`?
RAM inhibit: 2; CHOP inhibitor: 10; L major viab: 23; WT yeast gro inh: -5

How did CN1CCCN(C2C3CC4CC(C3)CC2C4)CC1 (stereo unspecified) do in these assays?
RAM inhibit: 1; CHOP inhibitor: -7; L major viab: 52*; WT yeast gro inh: 32; Lmaj promast 1uM: -12

How did CC(C)c1nnc(NC(=O)C2CCN(S(=O)(=O)c3ccc(-n4cnnn4)cc3)CC2)s1 do in these assays?
RAM inhibit: 4; CHOP inhibitor: 6; L major viab: -8; WT yeast gro inh: 6

Results for CSCCC(NC(=O)/C(=C/c1ccc(F)cc1)NC(C)=O)C(=O)O (stereo unspecified) ?
RAM inhibit: 3; CHOP inhibitor: -7; L major viab: -7; WT yeast gro inh: -27

What do the screens show for `Cc1ccc(S(=O)(=O)N2CCOCC2)cc1NC(=O)COC(=O)c1cccnc1Cl`?
RAM inhibit: 0; CHOP inhibitor: -2; L major viab: -7; WT yeast gro inh: 3

What do the screens show for `CN1CCN(c2nc(N3CCN(c4ccccc4)CC3)ncc2F)CC1`?
RAM inhibit: 1; CHOP inhibitor: 19; L major viab: 65*; WT yeast gro inh: 4; Lmaj promast 1uM: -11

Results for CCCCC(=O)c1c(O)c2ccccc2oc1=O ?
RAM inhibit: -1; CHOP inhibitor: 50; L major viab: -1; WT yeast gro inh: -12

What do the screens show for `NNc1nc(-c2ccccc2)cc(-c2ccccc2)n1`?
RAM inhibit: 1; CHOP inhibitor: 64; L major viab: 91*; WT yeast gro inh: 70*; Lmaj promast 1uM: -22

Results for COc1ccc(NC(=O)c2cccc(N3C(=O)NC4CC3(C)Oc3ccccc34)c2)cc1 (stereo unspecified) ?
RAM inhibit: 1; CHOP inhibitor: 10; L major viab: 100*; WT yeast gro inh: 0; Lmaj promast 1uM: 0

Results for COC(=O)C1=C(C)Nc2sc(C(N)=O)c(N)c2C1c1ccncc1 (stereo unspecified) ?
RAM inhibit: 0; CHOP inhibitor: 6; L major viab: -2; WT yeast gro inh: -4

What do the screens show for `Cc1cccc(NC(=S)NC2CC3CCCC(C2)N3CC(C)C)c1` (stereo unspecified)?
RAM inhibit: -1; CHOP inhibitor: 9; L major viab: 95*; WT yeast gro inh: -6; Lmaj promast 1uM: 5

Results for Nc1ccc2nn(-c3cccc4ccccc34)nc2c1 ?
RAM inhibit: 0; CHOP inhibitor: 25; L major viab: 99*; WT yeast gro inh: 7; Lmaj promast 1uM: -9

Results for COc1cccc(C(=O)NCCCn2ccnc2)c1 ?
RAM inhibit: 1; CHOP inhibitor: -5; L major viab: 2; WT yeast gro inh: 0

Results for Cc1ccccc1N(C(=O)c1cccs1)c1nc2ccccc2s1 ?
RAM inhibit: 4; CHOP inhibitor: 42; L major viab: 99*; WT yeast gro inh: 2; Lmaj promast 1uM: inconclusive

How did Cc1cccc(C)c1-n1nnnc1C1(Nc2ccccc2)CCCCC1 do in these assays?
RAM inhibit: 4; CHOP inhibitor: 51; L major viab: 100*; WT yeast gro inh: 73*; Lmaj promast 1uM: -11

What do the screens show for `CCOc1ccc(N2C(=O)CC(N3CCN(C4CCc5ccccc5C4)CC3)C2=O)cc1` (stereo unspecified)?
RAM inhibit: 0; CHOP inhibitor: 24; L major viab: 1; WT yeast gro inh: 1

Results for COc1ccc2cc(Br)ccc2c1CC(=O)NC1CC(C)(C)NC(C)(C)C1 ?
RAM inhibit: 1; CHOP inhibitor: 10; L major viab: 100*; WT yeast gro inh: -8; Lmaj promast 1uM: -10

How did O=C(NCCCn1ccnc1)/C(=C\c1cccnc1)NC(=O)c1ccccc1F do in these assays?
RAM inhibit: 1; CHOP inhibitor: 3; L major viab: -3; WT yeast gro inh: 2

Results for C/C(CC1CC(C)OC1=O)=N\NC(N)=S (stereo unspecified) ?
RAM inhibit: 1; CHOP inhibitor: -5; L major viab: -8; WT yeast gro inh: -3

How did COCCCC/C(=N\OCCN)c1ccc(C(F)(F)F)cc1 do in these assays?
RAM inhibit: 0; CHOP inhibitor: 3; L major viab: 80*; WT yeast gro inh: 28; Lmaj promast 1uM: -1

What do the screens show for `Cc1ccn2cc(C34CC5CC(CC(C5)C3)C4)nc2c1`?
RAM inhibit: 2; CHOP inhibitor: -32; L major viab: 60*; WT yeast gro inh: 22; Lmaj promast 1uM: 21

What do the screens show for `CC(=NCC1CCCO1)C1=C(O)CC(C)(C)CC1=O` (stereo unspecified)?
RAM inhibit: 0; CHOP inhibitor: 9; L major viab: -1; WT yeast gro inh: -10

Results for O=c1[nH]c(SCc2cccc(F)c2)nc2c1CCCC2 ?
RAM inhibit: 2; CHOP inhibitor: 5; L major viab: -3; WT yeast gro inh: -1

What do the screens show for `Cc1ccccc1NS(=O)(=O)c1cc(C(=O)NCc2ccco2)ccc1C`?
RAM inhibit: 2; CHOP inhibitor: 28; L major viab: 59*; WT yeast gro inh: -16; Lmaj promast 1uM: -11

How did O=C(c1cccc(Br)c1)c1cn(-c2ccccc2)nc1C(=O)c1ccccc1 do in these assays?
RAM inhibit: 4; CHOP inhibitor: -38; L major viab: 88*; WT yeast gro inh: 0; Lmaj promast 1uM: 7

Results for O=C(Nc1ccc(C(=O)O)cc1)/C(=C\c1ccc([N+](=O)[O-])cc1)NC(=O)c1ccc(Br)cc1 ?
RAM inhibit: 8; CHOP inhibitor: 16; L major viab: 1; WT yeast gro inh: 4

Results for CCCCn1c(O)c(/C=C2\C=NN=C2c2ccccc2)sc1=S ?
RAM inhibit: 3; CHOP inhibitor: 61; L major viab: 5; WT yeast gro inh: 46

What do the screens show for `C/C(CCN1CCc2nc(-c3ccccc3)c(-c3ccccc3)cc2C1)=N\O[C@@H](C)c1cc(-c2c(C)cc(C)cc2C)no1`?
RAM inhibit: 1; CHOP inhibitor: 8; L major viab: 83*; WT yeast gro inh: 24; Lmaj promast 1uM: -12
